# The supplement of paper PMC4466140
# How the values were obtained:
# Test in all cases: SPOT peptide array binding signal intensity (averaged, normalized) (arbitrary units (background-subtracted, floor 0; scale differs between SH3 domains)); higher = stronger binding of the SH3 domain to the peptide
# [1] = target: AgAbp1
# Method: (§1)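 GST-tagged SH3 domains from S. cerevisiae (Sc), A. gossypii (Ag), C. albicans (Ca) and S. pombe (Sp) were incubated at 10 ug/ml overnight at 4 C on cellulose SPOT membranes carrying 292 synthetic 15-mer peptides mined from the S. cerevisiae proteome (cysteines replaced by serines). Binding was detected with anti-GST antibody, HRP secondary and chemiluminescence, quantified with Genespotter, and reported as normalized spot intensities averaged over biological replicates.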
# [2] = target: AgBbc1
# Method: as §1
# [3] = target: AgBem1-D1
# Method: as §1
# [4] = target: AgBzz1-D1
# Method: as §1
# [5] = target: AgBzz1-D2
# Method: as §1
# [6] = target: AgCyk3
# Method: as §1
# [7] = target: AgFus1
# Method: as §1
# [8] = target: AgHof1
# Method: as §1
# [9] = target: AgHse1
# Method: as §1
# [10] = target: AgLsb1
# Method: as §1
# [11] = target: AgLsb4
# Method: as §1
# [12] = target: AgMyo5
# Method: as §1
# [13] = target: AgNbp2
# Method: as §1
# [14] = target: AgRvs167
# Method: as §1
# [15] = target: AgSho1
# Method: as §1
# [16] = target: AgSla1-D1-D2
# Method: as §1
# [17] = target: AgSla1-D3
# Method: as §1
# [18] = target: CaAbp1-D1
# Method: as §1
# [19] = target: CaAbp1-D2
# Method: as §1
# [20] = target: CaBbc1
# Method: as §1
# [21] = target: CaBem1-D1
# Method: as §1
# [22] = target: CaBzz1-D1
# Method: as §1
# [23] = target: CaBzz1-D2
# Method: as §1
# [24] = target: CaCyk3
# Method: as §1
# [25] = target: CaFus1
# Method: as §1
# [26] = target: CaHof1
# Method: as §1
# [27] = target: CaHse1
# Method: as §1
# [28] = target: CaLsb1
# Method: as §1
# [29] = target: CaLsb4
# Method: as §1
# [30] = target: CaMyo5
# Method: as §1
# [31] = target: CaNbp2
# Method: as §1
# [32] = target: CaRvs167
# Method: as §1
# [33] = target: CaRvs167-3
# Method: as §1
# [34] = target: CaSho1
# Method: as §1
# [35] = target: CaSla1-D1-D2
# Method: as §1
# [36] = target: CaSla1-D3
# Method: as §1
# [37] = target: ScAbp1
# Method: as §1
# [38] = target: ScBbc1
# Method: as §1
# [39] = target: ScBem1-D1
# Method: as §1
# [40] = target: ScBzz1-D1
# Method: as §1
# [41] = target: ScBzz1-D2
# Method: as §1
# [42] = target: ScCyk3
# Method: as §1
# [43] = target: ScFus1
# Method: as §1
# [44] = target: ScHof1
# Method: as §1
# [45] = target: ScHse1
# Method: as §1
# [46] = target: ScLsb1
# Method: as §1
# [47] = target: ScLsb2
# Method: as §1
# [48] = target: ScLsb3
# Method: as §1
# [49] = target: ScLsb4
# Method: as §1
# [50] = target: ScMyo3
# Method: as §1
# [51] = target: ScMyo5
# Method: as §1
# [52] = target: ScNbp2
# Method: as §1
# [53] = target: ScPex13
# Method: as §1
# [54] = target: ScRvs167
# Method: as §1
# [55] = target: ScSho1
# Method: as §1
# [56] = target: ScSla1-D1-D2
# Method: as §1
# [57] = target: ScSla1-D3
# Method: as §1
# [58] = target: SpAbp1-D1
# Method: as §1
# [59] = target: SpBbc1
# Method: as §1
# [60] = target: SpBzz1-D1
# Method: as §1
# [61] = target: SpBzz1-D2
# Method: as §1
# [62] = target: SpCyk3
# Method: as §1
# [63] = target: SpHof1
# Method: as §1
# [64] = target: SpHof1-2
# Method: as §1
# [65] = target: SpHof1-3
# Method: as §1
# [66] = target: SpHse1
# Method: as §1
# [67] = target: SpLsb1
# Method: as §1
# [68] = target: SpLsb4
# Method: as §1
# [69] = target: SpMyo1
# Method: as §1
# [70] = target: SpNbp2
# Method: as §1
# [71] = target: SpPex13
# Method: as §1
# [72] = target: SpRvs167
# Method: as §1
# [73] = target: SpSla1-D1-D2
# Method: as §1
# [74] = target: SpSla1-D3
# Method: as §1
binder,measurement,setting,value
KTKQQKPAIPQKKSF,SPOT peptide array binding signal intensity,[1],2190
same,SPOT peptide array binding signal intensity,[2],16.5
same,SPOT peptide array binding signal intensity,[3],7
same,SPOT peptide array binding signal intensity,[4],73
same,SPOT peptide array binding signal intensity,[5],21
same,SPOT peptide array binding signal intensity,[6],≤ 0
same,SPOT peptide array binding signal intensity,[7],≤ 0
same,SPOT peptide array binding signal intensity,[8],35.5
same,SPOT peptide array binding signal intensity,[9],≤ 0
same,SPOT peptide array binding signal intensity,[10],≤ 0
same,SPOT peptide array binding signal intensity,[11],1.5
same,SPOT peptide array binding signal intensity,[12],4
same,SPOT peptide array binding signal intensity,[13],14
same,SPOT peptide array binding signal intensity,[14],0.333
same,SPOT peptide array binding signal intensity,[15],≤ 0
same,SPOT peptide array binding signal intensity,[16],17
same,SPOT peptide array binding signal intensity,[17],19.5
same,SPOT peptide array binding signal intensity,[18],4040
same,SPOT peptide array binding signal intensity,[19],6440
same,SPOT peptide array binding signal intensity,[20],149
same,SPOT peptide array binding signal intensity,[21],3
same,SPOT peptide array binding signal intensity,[22],742
same,SPOT peptide array binding signal intensity,[23],584
same,SPOT peptide array binding signal intensity,[24],2
same,SPOT peptide array binding signal intensity,[25],≤ 0
same,SPOT peptide array binding signal intensity,[26],2
same,SPOT peptide array binding signal intensity,[27],1.75
same,SPOT peptide array binding signal intensity,[28],≤ 0
same,SPOT peptide array binding signal intensity,[29],≤ 0
same,SPOT peptide array binding signal intensity,[30],1.5
same,SPOT peptide array binding signal intensity,[31],≤ 0
same,SPOT peptide array binding signal intensity,[32],2.33
same,SPOT peptide array binding signal intensity,[33],1.5
same,SPOT peptide array binding signal intensity,[34],≤ 0
same,SPOT peptide array binding signal intensity,[35],1260
same,SPOT peptide array binding signal intensity,[36],≤ 0
same,SPOT peptide array binding signal intensity,[37],1480
same,SPOT peptide array binding signal intensity,[38],3
same,SPOT peptide array binding signal intensity,[39],15
same,SPOT peptide array binding signal intensity,[40],37
same,SPOT peptide array binding signal intensity,[41],19.5
same,SPOT peptide array binding signal intensity,[42],≤ 0
same,SPOT peptide array binding signal intensity,[43],≤ 0
same,SPOT peptide array binding signal intensity,[44],7.75
same,SPOT peptide array binding signal intensity,[45],54.5
same,SPOT peptide array binding signal intensity,[46],4
same,SPOT peptide array binding signal intensity,[47],≤ 0
same,SPOT peptide array binding signal intensity,[48],328
same,SPOT peptide array binding signal intensity,[49],≤ 0
same,SPOT peptide array binding signal intensity,[50],19
same,SPOT peptide array binding signal intensity,[51],4.75
same,SPOT peptide array binding signal intensity,[52],≤ 0
same,SPOT peptide array binding signal intensity,[53],0.75
same,SPOT peptide array binding signal intensity,[54],4.67
same,SPOT peptide array binding signal intensity,[55],3
same,SPOT peptide array binding signal intensity,[56],213
same,SPOT peptide array binding signal intensity,[57],7.25
same,SPOT peptide array binding signal intensity,[58],1420
same,SPOT peptide array binding signal intensity,[59],2.5
same,SPOT peptide array binding signal intensity,[60],256
same,SPOT peptide array binding signal intensity,[61],2
same,SPOT peptide array binding signal intensity,[62],≤ 0
same,SPOT peptide array binding signal intensity,[63],0.5
same,SPOT peptide array binding signal intensity,[64],5.75
same,SPOT peptide array binding signal intensity,[65],134
same,SPOT peptide array binding signal intensity,[66],3.75
same,SPOT peptide array binding signal intensity,[67],5.5
same,SPOT peptide array binding signal intensity,[68],22.5
same,SPOT peptide array binding signal intensity,[69],5
same,SPOT peptide array binding signal intensity,[70],≤ 0
same,SPOT peptide array binding signal intensity,[71],≤ 0
same,SPOT peptide array binding signal intensity,[72],1
same,SPOT peptide array binding signal intensity,[73],3
same,SPOT peptide array binding signal intensity,[74],1
ALKQKKIPPPFKPHL,SPOT peptide array binding signal intensity,[61],≤ 0
same,SPOT peptide array binding signal intensity,[62],≤ 0
same,SPOT peptide array binding signal intensity,[63],≤ 0
same,SPOT peptide array binding signal intensity,[64],≤ 0
same,SPOT peptide array binding signal intensity,[65],39.5
same,SPOT peptide array binding signal intensity,[66],23
same,SPOT peptide array binding signal intensity,[67],≤ 0
same,SPOT peptide array binding signal intensity,[68],≤ 0
same,SPOT peptide array binding signal intensity,[69],≤ 0
same,SPOT peptide array binding signal intensity,[70],≤ 0
same,SPOT peptide array binding signal intensity,[71],≤ 0
same,SPOT peptide array binding signal intensity,[72],≤ 0
same,SPOT peptide array binding signal intensity,[73],≤ 0
same,SPOT peptide array binding signal intensity,[74],≤ 0
KRKRRLPVSEDTNTK,SPOT peptide array binding signal intensity,[1],42.5
same,SPOT peptide array binding signal intensity,[2],25
same,SPOT peptide array binding signal intensity,[3],322
same,SPOT peptide array binding signal intensity,[4],26.5
same,SPOT peptide array binding signal intensity,[5],47.5
same,SPOT peptide array binding signal intensity,[6],1
same,SPOT peptide array binding signal intensity,[7],519
same,SPOT peptide array binding signal intensity,[8],87
same,SPOT peptide array binding signal intensity,[9],656
same,SPOT peptide array binding signal intensity,[10],1.5
same,SPOT peptide array binding signal intensity,[11],46.5
same,SPOT peptide array binding signal intensity,[12],1.5
same,SPOT peptide array binding signal intensity,[13],213
same,SPOT peptide array binding signal intensity,[14],3.5
same,SPOT peptide array binding signal intensity,[15],53
same,SPOT peptide array binding signal intensity,[16],25.5
same,SPOT peptide array binding signal intensity,[17],7
same,SPOT peptide array binding signal intensity,[18],514
same,SPOT peptide array binding signal intensity,[19],626
same,SPOT peptide array binding signal intensity,[20],97
same,SPOT peptide array binding signal intensity,[21],3
same,SPOT peptide array binding signal intensity,[22],85
same,SPOT peptide array binding signal intensity,[23],69.8
same,SPOT peptide array binding signal intensity,[24],24
same,SPOT peptide array binding signal intensity,[25],1030
same,SPOT peptide array binding signal intensity,[26],0.5
same,SPOT peptide array binding signal intensity,[27],49
same,SPOT peptide array binding signal intensity,[28],0.75
same,SPOT peptide array binding signal intensity,[29],154
same,SPOT peptide array binding signal intensity,[30],3
